Consider 52 compounds from PubChem BioAssay AID2289 (National Center for Advancing Translational Sciences (NCATS), 2010).

Out of some 340,000 compounds screened, about 3,300 (0.97%) were called active. Inconclusive results (about 9%) are left out. The call rests on the fitted dose curve; in most records, active means well fitted inhibition curve with a large enough effect; inconclusive means small, poorly fitted or top-dose-only effect, or effect the other way; inactive means flat fitted curve, though single readings scatter. The list shows a part of the results.
Potency means the concentration at half of the fitted maximal effect.

The nature of the test: qHTS Assay for Modulators of miRNAs and/or Inhibitors of miR-21. Further: nearly all actives have a fitted effect of over 55% in size. As to conditions: HeLa miR-21-FLuc reporter, luciferase luminescence, 48 h; actives lower the signal. From the text: MLSCN Grant: 1 R21 NS059478-01 Assay Provider: Qihong Huang, The Wistar Institute NCGC Assay Overview: MicroRNAs (miRNAs) are endogenously encoded small (~20-25 nucleotides), nonprotein-coding RNAs that are involved in post-transcriptional repression of target messenger RNAs (mRNAs) (Le and Hannon, 2004). Estimated to be involved in the regulation of 30% of all protein-coding mRNAs (Filipowicz et al., 2008), miRNAs play a significant role in many biological processes including cellular differentiation and tissue development (Ghildiyal and Zamore, 2009).
NCGC Assay Protocol Summary: Reagents: HeLa cells stably expressing firefly luciferase (FLuc) under the control of a CMV promoter (upstream) and a miR-21 binding sequence directly downstream of the gene. These cells endogenously express miR-21. Control compounds used were compound C3 (provided by collaborator), N6-phenyladenosine (MP Biomedicals, 0215379625), and DMSO. Assay Summary: 6uL of HeLa miR-21-FLuc cells in assay buffer (DMEM, Invitrogen #21063-029; 10% FBS, HyClone #SH30071.03) were dispensed at 2000cells/well (3.3 x 10^5 cells/mL) into Greiner solid-white TC-treated 1536-well plates using a Multidrop Combi (Thermo Fisher Scientific). Plates were incubated for one hour at 37 degree Celsius, 95% humidity, 5% CO2. These assay plates were then treated with 23nL of compound or DMSO using a Kalypsys pin tool, which allows for delivery of a 24-point titration of each compound to the assay plate, with a final compound concentration ranging from approximately 40uM to 5pM. Assay plates were then incubated for 48 hours. After incubation, plates were allowed to come to RT for one hour prior to delivery of 3uL of 3X luciferase detection reagent. After a 15 minute incubation to allow for cell lysis, luciferase activity was measured using a ViewLux CCD imager (PerkinElmer), with an average exposure time of 2-12 seconds. Keywords: NIH Roadmap, MLPCN, MLSMR, qHTS, miR-21, microRNA, firefly luciferase, FLuc.
On to `CN(C(=O)c1ccc2c(Cl)c3c(nc2c1)CCC3)c1ccccc1`, for which the Potency was 14.7 µM (active).

As for `COc1cccc(Nc2nc(N)nc(C(F)(F)F)n2)c1`, the Potency was 18.5 µM (active).

Take `Nc1nc(Nc2ccc(Cl)cc2Cl)nc(C(F)(F)F)n1`: the Potency was 6.56 µM (active).

As for `Cc1nc2ccccc2nc(C)c1=NOCc1ccc(Cl)cc1Cl`, the Potency is 16.5 µM (active).

Consider `COc1ccc(C(=O)NC(=S)NC2CCCCC2)cc1`, for which the Potency was 7.36 µM (active).

As to `CCOC(=O)c1sc2nc(-c3cccnc3)ccc2c1N`, the Potency is 0.369 µM (active).

For the compound `COc1cccc(-c2ccc3c(N)c(C(=O)Nc4cc(F)ccc4F)sc3n2)c1`, the Potency was 11.7 µM (active).

For the compound `c1cnc(SCCOc2cccc3ccccc23)nc1`, the Potency was 3.29 µM (active).

For the compound `c1csc(-c2nc3ccccc3s2)c1`, the Potency was 5.85 µM (active).

Turning to `Cc1ccc(-c2nc3c4ccccc4[nH]c(=O)n3n2)cc1`, the Potency is 1.65 µM (active).

Consider `Brc1ccc(-c2ncc3ccccn23)cc1`, for which the Potency is 7.36 µM (active).

Consider `COc1ccc(NC(=O)CCCn2c(=O)c3cccn3c3ccccc32)c(OC)c1`, for which the Potency is 2.07 µM (active).

Consider `COc1ccc(-c2nnc3c4ccccc4c(C)nn23)cc1`, for which the Potency was 8.26 µM (active).

Regarding `Cc1ccc(-c2noc(-c3ccccc3F)n2)cc1`, the Potency is 1.47 µM (active).

As to `O=C(CCCn1c(=O)c2cccn2c2ccccc21)Nc1cccc(Cl)c1`, the Potency was 2.93 µM (active).

Take `Clc1ccccc1-c1nc2ccccc2[nH]1`: the Potency was 1.31 µM (active).

As to `COc1cccc(C(=O)Nc2ccc3c(c2)OCO3)c1OC`, the Potency is 2.07 µM (active).

For `COc1ccc(NC(=S)N2CCc3ccccc32)cc1OC`, the Potency is 16.5 µM (active).

As for `C[C@H](NS(=O)(=O)c1ccc(Cl)cc1)C(=O)OCC(=O)NC(=O)Nc1ccc2c(c1)OCCO2`, the Potency is 13.1 µM (active).

As to `COc1cc(SC)ccc1C(=O)NCC1CCCCC1`, the Potency is 10.4 µM (active).

In the case of `COc1ccc(C(=O)CCNc2cccc(Cl)c2)cc1`, the Potency was 7.36 µM (active).

`Cn1c(NC(=O)c2cccc(Cn3cc(Cl)cn3)c2)nc2ccccc21`: the Potency was 4.65 µM (active).

On to `Nc1nc(Nc2cccc(Cl)c2)nc(NCc2ccco2)c1[N+](=O)[O-]`, for which the Potency is 13.1 µM (active).

For `COc1ccc(NC(=S)c2ccc(N(C)C)cc2)cc1`, the Potency was 1.17 µM (active).

As for `S=C(N/N=C/c1ccc(Cl)cc1)N1CCOCC1`, the Potency was 9.27 µM (active).

Take `COc1ccc(-c2cc(=NC(CC(C)C)C(=O)O)c3cc(C)ccc3o2)cc1` (configuration not stated): the Potency is 0.369 µM (active).

Consider `Cc1ccc(OCc2cn3cccnc3n2)cc1`, for which the Potency was 2.07 µM (active).

Take `CC(=O)c1ccc2c(c1)Cc1cc(C(C)=O)ccc1-2`: the Potency was 1.85 µM (active).

For `Cn1c(C(=O)NCC2CCCO2)cc2oc3ccccc3c21` (configuration not stated), the Potency was 2.07 µM (active).

As to `CNc1cccc2c1C(=O)c1ccccc1C2=O`, the Potency is 11.7 µM (active).

For the compound `COc1ccc(C(=O)Nc2nc3ccccc3[nH]2)cc1OC`, the Potency was 1.85 µM (active).

With `COc1ccc(O)c(/C=N/N2CCCCC2)c1`, the Potency is 5.21 µM (active).

As for `COc1ccc(/C=C2\Cc3ccccc3C2=O)cc1OC`, the Potency was 14.7 µM (active).

On to `Cc1cc(N2CCN(C)CC2)nc2ccc(NC(=O)Nc3ccccc3Cl)cc12`, for which the Potency was 0.585 µM (active).

On to `O=C(O)c1cc(N/N=C/c2cccnc2)ccc1Cl`, for which the Potency was 14.7 µM (active).

As to `C=CCOc1c(Br)cc(/C=N/Nc2ccc(C(=O)O)cc2)cc1OCC`, the Potency was 2.93 µM (active).

Regarding `Fc1ccc2nc(Nc3nc4cc5c(cc4s3)OCO5)sc2c1`, the Potency is 1.65 µM (active).

For `Cc1cc(C)cc(Nc2ccc(C(=O)O)cc2N)c1`, the Potency was 18.5 µM (active).

With `CCc1c(C)sc(NC(=O)c2cccs2)c1C#N`, the Potency is 5.21 µM (active).

As for `O=C(Nc1ccc(F)cc1)c1nsc(Cl)c1Cl`, the Potency was 1.65 µM (active).

Consider `O=C(N/N=C/c1ccc(Br)s1)c1ccco1`, for which the Potency was 14.7 µM (active).

For `Clc1cc2nc(-c3cccnc3Cl)[nH]c2cc1Cl`, the Potency was 1.04 µM (active).

On to `CCOc1ccccc1CNC(=O)c1cccc(NC(=O)c2nsc3ccccc23)c1`, for which the Potency is 3.29 µM (active).

Consider `Cc1ccc(NC(=O)Nc2ccc3c(c2)OCO3)nc1`, for which the Potency was 2.33 µM (active).

As for `Cc1c(-c2ccc(Br)cc2)nc2ccccn12`, the Potency was 1.47 µM (active).

As for `CCCc1cc(C(=O)Nc2cccc(Cl)c2C)no1`, the Potency was 6.56 µM (active).

Turning to `O=C1CCC(=O)N1c1ccc(-c2nc3ccccc3s2)cc1`, the Potency is 0.521 µM (active).

As to `CC1CCCN(C(=O)c2cc3c(=O)n4ccccc4nc3s2)C1` (configuration not stated), the Potency is 14.7 µM (active).

Turning to `CCOC(=O)c1sc2nc(-c3ccccc3)ccc2c1N`, the Potency is 0.0927 µM (active).

As for `COc1ccc(C(=O)NCCOc2ccccc2Cl)c(OC)c1OC`, the Potency is 5.85 µM (active).

Take `CC/C(=N/NC(=O)c1ccccc1)c1ccc(OCCN2CCOCC2)cc1`: the Potency was 2.93 µM (active).

Regarding `O=C(CSc1nnc2sc3ccccc3n12)c1ccco1`, the Potency was 16.5 µM (active).
